# Laboratory results published in PubChem BioAssay AID1069 (NMMLSC, 2008).
# Calls of active or inactive are those of the source.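 The calls were made as follows: active = high combined rank on largest and smallest cell-count-weighted shift across three tests, rank score above 45, floors 50 and 25 (some results past the limit were not filed as active); inactive = the rest.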
# Assay: activators of LNCaP cell differentiation, retest, confirmation, side scatter shift, flow cytometry (AID 1069);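 also: LNCaP human prostate cancer cells in low-serum medium with charcoal-stripped FBS; percent of cells with raised granularity gated so DMSO controls show 10%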
# Conditions: 4 d, stronger effect = higher value
Compound,side scatter shift (at 100 µM),"side scatter shift (side scatter shift, at 10 µM) [%]"
CCOc1ccc(-c2cc(C(=O)NCCCN3CCN(CC)CC3)c3ccccc3n2)cc1,28.2% (active),73
Cc1ccnc(NC(=O)CCC(=O)N(CC(=O)NC2CCCCC2)c2cccc(C)c2C)c1,11.1% (inactive),6.85
COc1ccccc1CNC(=O)C1CCN(Cc2nc(-c3cccc(Cl)c3)oc2C)CC1,33.3% (inactive),3.35
COc1ccc(-c2oc3ncn(CCN4CCOCC4)c(=N)c3c2-c2ccc(OC)cc2)cc1,42.3% (inactive),19.7
CCc1ccc(-c2nc(CN3CCC(C(=O)NCCc4ccc(OC)c(OC)c4)CC3)c(C)o2)cc1,35.3% (inactive),21
O=c1c2ccccc2nnn1CSc1nnc2sc3ccccc3n12,15.6% (inactive),4.8
Cc1cccc(-c2nc(CN3CCCC(C(=O)NC4CCCC4)C3)c(C)o2)c1 (stereo unspecified),13.8% (inactive),8.5
CCc1ccc(CNC(=O)CN2C(=O)COc3ccccc32)cc1,9% (inactive),5.7
Cn1c(C(=O)NCCCN2CCN(c3ccccc3F)CC2)cc2c(=O)n(C)c3ccccc3c21,20% (inactive),7.65
Cc1oc(-c2ccc(Cl)cc2)nc1CN1CCCC(C(=O)NCc2ccccn2)C1 (stereo unspecified),26.5% (inactive),6.45
Cc1ccc2[nH]c(=O)c3cc(C(=O)N(C)Cc4ccco4)sc3c2c1,4.2% (inactive),11.1
O=C(NCCCN1CCN(c2cccc(Cl)c2)CC1)c1ccc(N2CCCC2=O)cc1,7.7% (inactive),10.1
Cc1ccccc1-c1nc(CN2CCCC(C(=O)NCc3cccnc3)C2)c(C)o1 (stereo unspecified),13.7% (inactive),7.35
